Reference: PubChem BioAssay (NCATS)
Results filed as inconclusive are left out. Activity calls are given as the source filed them. Unless noted, calls come from the whole dose curve. Numbered stars: 1 amine (or outer) side, 2 acyl side, 3 side chain; on linkers, the order of the positions; unused ones are H or OH. Bridge positions count the residues as written; N and C are the ends. Square brackets hold non-standard residues; d marks the D form. Peptide text beside a SMILES is read from it. I, II: the chains in the order shown. Actinocin(9to1) = Cc1c2oc3c(C)ccc(C(=O)[*:1])c3nc-2c(C(=O)[*:2])c(N)c1=O; NMeV = CN[C@H](C(=O)O)C(C)C; Sar = CNCC(=O)O

Key:
[1] = Cell Viability - BJ (AID 421); settings: BJ fibroblast viability, qHTS;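 note: potency is the fitted concentration of half-maximal effect; cells exposed to compound for 40 hours at 37 °C before readout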
Outline: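 Normal human BJ foreskin fibroblasts, 1500/well in complete medium, treated 40 hr at 37 °C. Cellular ATP by CellTiter-Glo luminescence; normalized to DMSO and 100 uM tamoxifen, AC50 from Hill fit.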

[2] = Cell Viability - Jurkat (AID 426;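 active = dose-dependent loss of cell ATP signal giving a full or clear fitted curve, ranked by lower potency value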; note: potency is the fitted concentration of half-maximal effect); settings: qHTS
Outline: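 Cytotoxicity was scored as loss of cellular ATP, measured by luciferase-based luminescence, in Jurkat clone E6-1 cells after 40 h compound treatment; tamoxifen and doxorubicin served as positive controls.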

[3] = Cell Viability - HepG2 (AID 433); settings: qHTS;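 note: potency is the fitted concentration of half-maximal effect; potency for ATP loss meaning cytotoxicity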
Outline: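 HepG2 cells, 1500 per well, treated 40 hr at 37 °C in complete medium; viability from intracellular ATP by CellTiter-Glo luminescence. Normalized to DMSO and 100 uM tamoxifen; AC50 from Hill fit of qHTS concentration-response.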

[4] = Cell Viability - MRC5 (AID 434); settings: MRC5 lung fibroblast viability, qHTS;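 note: potency is the fitted concentration of half-maximal effect; potency reflects cytotoxicity seen as loss of intracellular ATP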
Outline: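 ATP luminescence read-out (CellTiter-Glo, 20 min RT) after 40 hr, 37 °C compound exposure of 1500 MRC5 cells/well. Data normalized to DMSO (basal) and 100 uM tamoxifen (100% inhibition); AC50 from standard Hill equation.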

[5] = target: Mitogen-activated protein kinase 10 (Mus musculus) (UniProt Q61831); assay: JNK3 AlphaScreen Assay (AID 530; active = well fitted curve in either direction with a large enough effect, not every such curve was filed as active;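 note: kinase came from lysate of stimulated human HepG2 cells; signal reports phosphorylation of biotinylated GST-cJun 1-79 at Ser73 with 10 µM ATP; % is set by controls: 0 for no effect and ±100 for the full control effect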); settings: JNK3 lysate, c-Jun phosphorylation; series mostly up to 25.6 µM
Outline: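 HepG2 lysate (IL-1b/TNFa pre-activated) + biotin-GST-cJun 1-79 + anti-pSer73 cJun; cpd titration, 15 min RT; ATP 10 uM start; Tris pH 7.6, MgCl2, DTT, vanadate; beads in EDTA buffer; AlphaScreen.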

[6] = Cell Viability - N2a (AID 540; active = well fitted curve in the direction sought with a large enough effect; an effect the other way counts as inactive or inconclusive; note: nearly all actives have a fitted effect of over 45% in size; note: potency is the fitted concentration of half-maximal effect;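 for activity change, negative = cytotoxicity: plate controls were DMSO alone for no effect and tamoxifen control for full effect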); settings: N2a mouse neuroblastoma cell viability; activity change, negative = cytotoxicity: at 92.2 µM (top of the series)
Outline: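 In this qHTS cytotoxicity screen, ATP-dependent luciferase luminescence reports viable N2a cells after a 40 hr compound exposure in complete culture medium. Potencies are AC50 values from standard Hill equation fits.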

[7] = Cell Viability - HUV-EC-C (AID 542; active = well fitted curve in the direction sought with a large enough effect; an effect the other way counts as inactive or inconclusive; note: nearly all actives have a fitted effect of over 35% in size; note: potency is the fitted concentration of half-maximal effect); settings: HUV-EC-C endothelial cell viability, qHTS; series mostly up to 92.2 µM
Outline: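 Concentration-dependent ATP loss in HUV-EC-C cells is the measure. Exposure lasts 40 hr at 37 °C; luminescence follows CellTiter-Glo addition, and Hill fits give AC50.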

[8] = target: Cytochrome P450 1A2 (Homo sapiens) (UniProt P05177); assay: p450-cyp1a2 (AID 410); settings: recombinant CYP1A2, luciferin-ME demethylation, luminescence; series mostly up to 25.6 µM; note: potency is the fitted concentration of half-maximal effect;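 for activity change, negative = inhibition: -100% = full effect of reference inhibitor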
Chain of Cytochrome P450 1A2 (Homo sapiens) (P05177 whole entry, looked up): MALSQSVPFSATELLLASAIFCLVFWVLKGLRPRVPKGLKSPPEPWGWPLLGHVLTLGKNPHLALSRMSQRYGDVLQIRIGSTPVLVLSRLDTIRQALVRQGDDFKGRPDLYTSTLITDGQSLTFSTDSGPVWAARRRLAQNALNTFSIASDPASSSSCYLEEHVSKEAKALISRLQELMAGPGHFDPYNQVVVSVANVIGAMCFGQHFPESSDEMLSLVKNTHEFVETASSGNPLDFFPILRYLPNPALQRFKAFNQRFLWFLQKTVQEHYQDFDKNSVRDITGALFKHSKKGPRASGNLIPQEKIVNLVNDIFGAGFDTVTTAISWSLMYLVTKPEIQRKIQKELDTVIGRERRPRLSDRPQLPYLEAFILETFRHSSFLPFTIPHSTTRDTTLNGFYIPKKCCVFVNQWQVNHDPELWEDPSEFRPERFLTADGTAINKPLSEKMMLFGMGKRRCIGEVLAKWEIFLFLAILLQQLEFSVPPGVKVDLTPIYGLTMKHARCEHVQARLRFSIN
Outline: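 Read-out is luminescence from luciferin produced by CYP1A2 demethylation of Luciferin-ME (100uM, at Km). Detection reagent stopped the 60 min NADPH-dependent reaction; signals were normalized to 57 uM furafylline.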

[9] = target: Glucocorticoid receptor (Homo sapiens) (UniProt P04150); assay: GR-EFC Redistribution (AID 451); settings: CHO-K1 GR-EFC translocation, beta-gal luminescence, 2 h; note: potency is the fitted concentration of half-maximal effect
Chain of Glucocorticoid receptor (Homo sapiens) (P04150 whole entry, looked up, the tested form may be a part): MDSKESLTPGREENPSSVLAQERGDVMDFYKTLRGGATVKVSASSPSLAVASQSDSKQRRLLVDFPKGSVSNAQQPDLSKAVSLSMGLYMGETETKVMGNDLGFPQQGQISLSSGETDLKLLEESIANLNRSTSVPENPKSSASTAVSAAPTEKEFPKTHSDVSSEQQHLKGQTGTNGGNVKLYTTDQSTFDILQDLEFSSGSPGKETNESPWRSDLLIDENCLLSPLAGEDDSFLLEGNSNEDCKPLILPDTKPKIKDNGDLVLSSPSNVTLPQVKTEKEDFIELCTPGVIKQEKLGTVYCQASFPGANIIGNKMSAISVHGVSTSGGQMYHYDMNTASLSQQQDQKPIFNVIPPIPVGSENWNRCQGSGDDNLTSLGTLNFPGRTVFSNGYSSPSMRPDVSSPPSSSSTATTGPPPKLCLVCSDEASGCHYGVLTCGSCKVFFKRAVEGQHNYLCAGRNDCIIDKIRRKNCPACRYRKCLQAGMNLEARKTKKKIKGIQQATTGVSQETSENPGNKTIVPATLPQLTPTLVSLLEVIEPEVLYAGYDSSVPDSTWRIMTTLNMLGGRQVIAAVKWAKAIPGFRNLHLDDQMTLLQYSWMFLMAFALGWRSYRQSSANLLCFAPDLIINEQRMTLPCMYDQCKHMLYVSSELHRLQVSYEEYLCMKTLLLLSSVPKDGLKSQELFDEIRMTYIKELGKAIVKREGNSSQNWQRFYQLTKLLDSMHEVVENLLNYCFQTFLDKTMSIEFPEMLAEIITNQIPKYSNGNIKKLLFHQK
Outline: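 CHO-K1 cells expressing nuclear EA and GR-ED fragments of b-gal; compounds titrated up to 46 uM final, 2 h at 37 C. GR nuclear translocation read as complemented b-gal luminescence after 1 h RT detection.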

[10] = target: Glucocorticoid receptor (Homo sapiens) (UniProt P04150); assay: GR-GFP Redistribution (AID 450;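 active = compounds whose dose series gives a full or clear partial fitted curve of increased nuclear translocation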; note: potency is the fitted concentration of half-maximal effect); settings: U2OS GR-GFP nuclear translocation, laser cytometry, 2 h
[11] = AP1 Signaling Pathway (AID 357; active = well fitted curve in either direction with a large enough effect, not every such curve was filed as active; note: % is set by controls: 0 for no effect and ±100 for the full control effect); settings: ME-180 AP-1-bla reporter, EGF-induced, beta-lactamase ratio, 5 h; at 17.2 µM (top of the series)
Outline: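 ME-180 cells with beta-lactamase reporter under AP-1 response element, stimulated with EC50 EGF; compounds tested in titration series, 5 h at 37 °C. CCF4 substrate added 2.5 h at room temperature; 460/530 nm emission ratio gave %activity and AC50.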

[12] = Cell Viability - Hek293 (AID 427;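 active = compounds whose dose-response curve shows a full or clear partial loss of cell viability, called from curve shape rather than a numeric limit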;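 note: potency is the fitted concentration of half-maximal effect; cells exposed to compound for 40 hours at 37 °C before reading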); settings: qHTS
Outline: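 HEK293 cells in complete medium were exposed to compound for 40 hr at 37 °C, then cellular ATP was read by CellTiter-Glo luminescence. Data were normalized to DMSO (basal) and 100 uM tamoxifen (100% inhibition), and AC50 came from Hill fits.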

[13] = Cell Viability - SK-N-SH (AID 435); settings: SK-N-SH neuroblastoma cell viability qHTS;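 note: potency is the fitted concentration of half-maximal effect; compound exposure lasted 40 h at 37 °C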
Outline: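 SK-N-SH neuroblastoma cells (1500/well) treated 40 h at 37 °C in complete medium; viability read as cellular ATP by CellTiter-Glo luminescence. Normalized to DMSO and 100 uM tamoxifen; AC50 from Hill fits of qHTS concentration-response.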

[14] = Cell Viability - NIH 3T3 (AID 541; active = well fitted curve in the direction sought with a large enough effect; an effect the other way counts as inactive or inconclusive; note: nearly all actives have a fitted effect of over 25% in size; note: potency is the fitted concentration of half-maximal effect;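 for activity change, negative = cytotoxicity: plate controls were DMSO alone for no effect and tamoxifen positive control for full effect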); settings: NIH 3T3 cell viability, qHTS; activity change, negative = cytotoxicity: at 92.2 µM (top of the series)
Outline: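 In this cytotoxicity screen, acute toxicity is scored as an ATP drop measured by CellTiter-Glo in NIH 3T3 fibroblasts following a 40 hr, 37 °C incubation with compound.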

[15] = Cell Viability - H-4-II-E (AID 543; active = well fitted curve in the direction sought with a large enough effect; an effect the other way counts as inactive or inconclusive; note: nearly all actives have a fitted effect of over 35% in size; note: potency is the fitted concentration of half-maximal effect); settings: H-4-II-E rat hepatoma viability; series mostly up to 92.2 µM
Outline: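 AC50 from Hill-modelled qHTS concentration-response curves. H-4-II-E rat hepatoma cells in complete medium, 40 hr exposure at 37 °C, viability by CellTiter-Glo ATP luminescence.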

[16] = Cell Viability - SH-SY5Y (AID 544; active = well fitted curve in the direction sought with a large enough effect; an effect the other way counts as inactive or inconclusive; note: nearly all actives have a fitted effect of over 55% in size; note: potency is the fitted concentration of half-maximal effect;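 for viability change, negative = cytotoxic: 0% = DMSO alone and -100% = 100 µM tamoxifen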); settings: SH-SY5Y neuroblastoma cell viability; viability change, negative = cytotoxic: at 92.2 µM (top of the series)
Outline: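 Quantitative HTS in SH-SY5Y neuroblastoma cells, 40 hr treatment at 37 °C, ATP content by luciferase luminescence; AC50 from Hill fits.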

[17] = Cell Viability - Renal Proximal Tubule (AID 545; active = well fitted curve in the direction sought with a large enough effect; an effect the other way counts as inactive or inconclusive; note: nearly all actives have a fitted effect of over 40% in size; note: potency is the fitted concentration of half-maximal effect;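 for activity change, negative = cytotoxicity: 0% = DMSO only and -100% = 100 µM tamoxifen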); settings: renal proximal tubule cells viability, primary cells of rat origin; activity change, negative = cytotoxicity: at 91.7 µM (top of the series)
Outline: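 Rat renal proximal tubule primary cells, 1000/well, exposed to compounds for 40 hr at 37 °C in complete medium; cellular ATP read by CellTiter-Glo luminescence. AC50 from concentration-response fitted with standard Hill equation.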

[18] = Stat Signaling Pathway (AID 446; active = well fitted curve in either direction with a large enough effect, not every such curve was filed as active;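 note: ME-180 cervical cancer cells given 40 pM IL-6 alongside compound; SIE-controlled beta-lactamase reporter measured as 460/530 nm FRET emission ratio; % is set by controls: 0 for no effect and ±100 for the full control effect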); settings: ME-180 (cervical carcinoma) SIE beta-lactamase reporter, IL-6 stimulated, 5 h; at 17.2 µM (top of the series)
Outline: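 Normalization used AC90 stimulation (300 pM IL-6) and AC90 inhibition (125 nM pan-JAK inhibitor at 40 pM IL-6). The underlying signal is SIE-driven beta-lactamase in ME-180 cells after 5 h IL-6 exposure with compound.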

[19] = NFAT Signaling Pathway (AID 444; active = well fitted curve in either direction with a large enough effect, not every such curve was filed as active;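 note: carbachol stimulus at about its EC50 of 1 µM final; % is set by controls: 0 for no effect and ±100 for the full control effect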); settings: Jurkat NFAT-bla M1, carbachol, beta-lactamase ratio, 5 h; at 17.2 µM (top of the series)
Outline: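 Jurkat cells with NFAT-driven β-lactamase reporter and co-expressed M1 receptor, stimulated with carbachol (final 1 uM, ~EC50), compound titration, 5 h at 37 °C. CCF4 loaded 1 h at RT; 460/530 nm ratio gave %activity and AC50.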

C[C@]12CC[C@@H]3c4ccc(O)cc4CC[C@H]3[C@@H]1CC[C@@H]2O
inactive: Potency [1] > 92 µM | Potency [3] > 92 µM | Potency [4] > 92 µM | outcome [5] | Potency [6] | Potency [7]
active: Potency [2] 25.8 µM

CNCC[C@@H](Oc1ccccc1C)c1ccccc1
inactive: Potency [9] > 46 µM | outcome [5]
active: Potency [8] 15.8 µM

Oc1c(I)cc(I)c2cccnc12
inactive: Potency [10] > 20.6 µM

CN1[C@@H]2CC[C@H]1CC(OC(=O)c1c[nH]c3ccccc13)C2 (some centres not stated)
inactive: Potency [8] | outcome [5]

CCCCC(=O)O[C@]1(C(=O)CO)CC[C@H]2[C@@H]3CCC4=CC(=O)CC[C@]4(C)[C@H]3[C@@H](O)C[C@@]21C
inactive: activity change, negative = inhibition [11] 5.88%
active: Potency [10] 0.000459 µM

Nc1ccc(C(=O)O)cc1
inactive: Potency [1] > 92 µM | Potency [2] > 92 µM | Potency [12] > 92 µM | Potency [3] > 92 µM | Potency [4] > 92 µM | Potency [13] > 92 µM | outcome [5] | Potency [6] | Potency [14] | Potency [7] | Potency [15] | Potency [16] | activity change, negative = cytotoxicity [17] -7.22%

CC(=O)O[C@H]1C[C@@H]2CC[C@@H]3[C@H](CC[C@@]4(C)[C@H]3C[C@H]([N+]3(C)CCCCC3)[C@@H]4OC(C)=O)[C@@]2(C)C[C@@H]1[N+]1(C)CCCCC1
inactive: activity change, negative = inhibition [11] 10.4% | Potency [10] > 20.6 µM

CCCCCCC[N+](CC)(CC)CCCCc1ccc(Cl)cc1
inactive: activity, negative = inhibition [18] -5.02% | Potency [10] > 20.6 µM | Potency [9] > 20.6 µM | outcome [5]

O=c1ccc2ccccc2o1
inactive: Potency [1] > 92 µM | Potency [2] > 92 µM | Potency [12] > 92 µM | Potency [3] > 92 µM | Potency [4] > 92 µM | Potency [13] > 92 µM | outcome [5] | Potency [6] | Potency [14] | Potency [7] | Potency [15] | Potency [16] | activity change, negative = cytotoxicity [17] -6.1%

Cc1c2oc3c(C)ccc(C(=O)N[C@@H]4C(=O)N[C@H](C(C)C)C(=O)N5CCC[C@H]5C(=O)N(C)CC(=O)N(C)[C@@H](C(C)C)C(=O)O[C@@H]4C)c3nc-2c(C(=O)N[C@@H]2C(=O)N[C@H](C(C)C)C(=O)N3CCC[C@H]3C(=O)N(C)CC(=O)N(C)[C@@H](C(C)C)C(=O)O[C@@H]2C)c(N)c1=O (I: T[dV]P[Sar][NMeV] / II: T[dV]P[Sar][NMeV]; ester I:1-I:C, II:1-II:C; linker I:N-II:N via Actinocin(9to1))
inactive: Potency [3] > 92 µM | Potency [4] > 92 µM | Potency [13] > 92 µM | outcome [5] | Potency [7]
active: Potency [1] 0.00132 µM | Potency [2] 0.0015 µM | Potency [12] 0.00102 µM | Potency [15] 0.00398 µM | Potency [17] 0.001 µM

Oc1c(I)cc(Cl)c2cccnc12
active: Potency [4] 44.2 µM | Potency [13] 38.6 µM | Potency [6] 31.6 µM | Potency [14] 5.01 µM | Potency [7] 31.6 µM | Potency [15] 50.1 µM | viability change, negative = cytotoxic [16] -84.2%
inactive: Potency [10] > 20.6 µM | Potency [9] > 20.6 µM

COC1=CC(=O)C[C@@H](C)[C@]12Oc1c(Cl)c(OC)cc(OC)c1C2=O
inactive: Potency [1] > 92 µM | Potency [12] > 92 µM | Potency [3] > 92 µM | Potency [4] > 92 µM | outcome [5] | Potency [6] | Potency [14] | Potency [7]
active: Potency [15] 25.1 µM | Potency [16] 25.1 µM

O=C1OC(c2ccc(O)cc2)(c2ccc(O)cc2)c2ccccc21
inactive: Potency [1] > 92 µM | Potency [12] > 92 µM | Potency [3] > 92 µM | Potency [4] > 92 µM | Potency [13] > 92 µM | activity change, negative = inhibition [19] -4.2% | outcome [5] | Potency [6] | Potency [14] | Potency [15]

CCCCCCc1ccc(O)cc1O
inactive: Potency [1] > 92 µM | Potency [2] > 92 µM | Potency [12] > 92 µM | Potency [3] > 92 µM | Potency [4] > 92 µM | Potency [13] > 92 µM | outcome [5] | Potency [7] | Potency [15] | Potency [16] | activity change, negative = cytotoxicity [17] -9.26%

C[C@@H]1CN(CCCn2c3ccccc3c3ccccc32)C[C@H](C)N1
active: Potency [8] 0.794 µM
inactive: outcome [5]

CC[N+](CC)(CCNC(=O)C(=O)NCC[N+](CC)(CC)Cc1ccccc1Cl)Cc1ccccc1Cl
inactive: Potency [8] | outcome [5]

CC(CCc1ccccc1)NCC(O)c1ccc(O)c(C(N)=O)c1 (configuration not stated)
inactive: activity change, negative = inhibition [11] 5.69% | activity change, negative = inhibition [19] 9.12% | Potency [10] > 20.6 µM

c1ccc(-c2ccc(C(c3ccccc3)n3ccnc3)cc2)cc1 (configuration not stated)
inactive: Potency [10] > 20.6 µM

C/C=C(/C(=C/C)c1ccc(O)cc1)c1ccc(O)cc1
inactive: Potency [10] > 20.6 µM

CC(=O)OCC(=O)[C@@]1(OC(C)=O)[C@@H](C)C[C@H]2[C@@H]3C[C@H](F)C4=CC(=O)C=C[C@]4(C)[C@@]3(F)[C@@H](O)C[C@@]21C
inactive: activity change, negative = inhibition [11] -3.12% | activity change, negative = inhibition [19] 17.4%
active: Potency [10] 0.000878 µM

CC(=O)OCC(=O)[C@@]12OC(C)(C)O[C@@H]1C[C@H]1[C@@H]3C[C@H](F)C4=CC(=O)C=C[C@]4(C)[C@@]3(F)[C@@H](O)C[C@@]12C
active: Potency [10] 0.00057 µM
inactive: activity change, negative = inhibition [11] -9.69% | activity change, negative = inhibition [19] 15.1%

CC(=O)c1ccc2c(c1)N(CCCN1CCC(CCO)CC1)c1ccccc1S2
inactive: activity change, negative = inhibition [11] 4.33% | activity, negative = inhibition [18] 9.61% | Potency [10] > 20.6 µM | Potency [9] > 20.6 µM | outcome [5]
